21 compounds from PubChem BioAssay (Tox21) can be followed below.

Active and inactive are the calls of the source. Unless noted, calls come from the whole dose curve; as a rule, active = well fitted curve in the direction sought with a large enough effect in the repeat runs; inconclusive = weak or mixed curves; inactive = no such curve, though single readings can be large; an effect the other way counts as inactive or inconclusive.

Experiment [1] in a line: qHTS assay to identify small molecule antagonists of the thyroid receptor (TR) signaling pathway - cell viability counter screen (AID 743064). Note: nearly all actives have a fitted effect of over 50% in size. Note: potency is the fitted concentration of half-maximal effect. The essentials:
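In-well cytotoxicity read by CellTiter-Fluor (30 min, 37 C) following 23.5 h exposure of GH3 cells bearing a TRE-luciferase sensor. Compounds were added alongside 1 nM (final) T3 to drive TR transactivation.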

The nature of experiment [2]: qHTS assay to identify small molecule antagonists of the thyroid receptor (TR) signaling pathway (AID 743065). Note: potency is the fitted concentration of half-maximal effect; nearly all actives have a fitted effect of over 55% in size. Summed up: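 GH3.TRE-Luc rat pituitary cells carrying two TR response elements driving luciferase were plated for 4 h, given compound plus 1 nM T3 (final), and incubated 23.5 h at 37 C. ONE-Glo luminescence measured reporter inhibition; CellTiter-Fluor fluorescence tracked cytotoxicity.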
(qHTS replaces the single test concentration by a dilution series.)

Experiment [3] in a line: qHTS assay to identify small molecule antagonists of the estrogen receptor alpha (ER-alpha) signaling pathway - cell viability counter screen (AID 743074; calls by dose curve;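 note: HEK293 cells carrying ER-alpha-UAS-bla reporter stimulated with 17beta-estradiol; nearly all actives have a fitted effect of over 45% in size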; note: potency is the fitted concentration of half-maximal effect).
Experiment [4] concerns the target Estrogen receptor (Homo sapiens) (UniProt P03372). The experiment is described as follows: qHTS assay to identify small molecule agonists of the estrogen receptor alpha (ER-alpha) signaling pathway (AID 743075; calls by dose curve;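 note: HEK293 GripTite cells with ER-alpha and UAS-driven beta-lactamase reporter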; note: potency is the fitted concentration of half-maximal effect).
For experiment [5] the target is unchanged. The experiment is described as follows: qHTS assay to identify small molecule agonists of the estrogen receptor alpha (ER-alpha) signaling pathway using the BG1 cell line (AID 743079). Note: nearly all actives have a fitted effect of over 20% in size. Note: potency is the fitted concentration of half-maximal effect. Conditions: BG1Luc4E2 cells, ERE-luciferase agonist, 22 h; activation: at 70.3 µM (top of the series).
Experiment [6] can be described thus: qHTS assay to identify small molecule antagonists of the estrogen receptor alpha (ER-alpha) signaling pathway using the BG1 cell line (AID 743080; calls by dose curve;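 note: BG1 cells stimulated with 17beta-estradiol alongside compound; nearly all actives have a fitted effect of over 25% in size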; note: potency is the fitted concentration of half-maximal effect). Summed up: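 BG1Luc4E2, endogenous ER-alpha, 4xERE-luc; 5 d charcoal-stripped FBS, phenol red free; 24 h plating; cpd + 17beta-estradiol 21.5 h, 37 C/5% CO2; CellTiter-Fluor viability 30 min, then ONE-Glo luciferase 30 min RT.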

Experiment [7] is described as follows: qHTS assay to identify small molecule antagonists of the estrogen receptor alpha (ER-alpha) signaling pathway using the BG1 cell line - cell viability counter screen (AID 743081).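 Note: compound given together with 17beta-estradiol as the ER stimulus; nearly all actives have a fitted effect of over 45% in size.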 Note: potency is the fitted concentration of half-maximal effect.
In another experiment the target is Aromatase (Homo sapiens) (UniProt P11511). Put plainly: qHTS assay to identify aromatase inhibitors (AID 743083). Note: nearly all actives have a fitted effect of over 55% in size. Note: potency is the fitted concentration of half-maximal effect.
Sequence of Aromatase (Homo sapiens) (P11511 whole entry, looked up): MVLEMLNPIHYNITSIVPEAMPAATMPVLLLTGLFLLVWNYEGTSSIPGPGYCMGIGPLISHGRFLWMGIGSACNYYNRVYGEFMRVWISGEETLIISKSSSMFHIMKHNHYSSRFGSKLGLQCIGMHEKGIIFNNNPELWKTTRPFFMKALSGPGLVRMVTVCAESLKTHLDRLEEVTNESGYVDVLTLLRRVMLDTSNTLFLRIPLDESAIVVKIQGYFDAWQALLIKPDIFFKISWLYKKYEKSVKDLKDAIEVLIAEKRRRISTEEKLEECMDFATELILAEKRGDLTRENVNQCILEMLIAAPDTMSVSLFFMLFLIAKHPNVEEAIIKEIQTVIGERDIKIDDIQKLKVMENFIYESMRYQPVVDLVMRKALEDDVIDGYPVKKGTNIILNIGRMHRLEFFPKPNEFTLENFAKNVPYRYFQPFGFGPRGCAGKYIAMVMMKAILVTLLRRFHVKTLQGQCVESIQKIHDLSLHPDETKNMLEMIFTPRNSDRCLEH
Experiment [8] concerns thyroid hormone receptor (rat, GH3 cells). Put plainly: qHTS assay to identify small molecule agonists of the thyroid receptor (TR) signaling pathway (AID 743066; calls by dose curve).
For experiment [9], the target named is Estrogen receptor (Homo sapiens) (UniProt P03372). The experiment is described as follows: qHTS assay to identify small molecule antagonists of the estrogen receptor alpha (ER-alpha) signaling pathway (AID 743069; active = well fitted curve in the direction sought with a large enough effect in the signal ratio in the repeat runs, not every such curve was filed as active; inconclusive = weak or mixed curves, or effect the other way; inactive = no such curve, though single readings can be large or run the other way; the % refers to the signal ratio; note: potency is the fitted concentration of half-maximal effect). The essentials: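 A 17beta-estradiol challenge was applied right after compound transfer to ER-alpha-UAS-bla HEK293 cells previously kept in charcoal-stripped serum. Plates stood 18 hr at 37C and 5% CO2; fluorescence was read following 2 hr FRET substrate loading at room temperature.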
Sequence of Estrogen receptor (Homo sapiens) (P03372 whole entry, looked up): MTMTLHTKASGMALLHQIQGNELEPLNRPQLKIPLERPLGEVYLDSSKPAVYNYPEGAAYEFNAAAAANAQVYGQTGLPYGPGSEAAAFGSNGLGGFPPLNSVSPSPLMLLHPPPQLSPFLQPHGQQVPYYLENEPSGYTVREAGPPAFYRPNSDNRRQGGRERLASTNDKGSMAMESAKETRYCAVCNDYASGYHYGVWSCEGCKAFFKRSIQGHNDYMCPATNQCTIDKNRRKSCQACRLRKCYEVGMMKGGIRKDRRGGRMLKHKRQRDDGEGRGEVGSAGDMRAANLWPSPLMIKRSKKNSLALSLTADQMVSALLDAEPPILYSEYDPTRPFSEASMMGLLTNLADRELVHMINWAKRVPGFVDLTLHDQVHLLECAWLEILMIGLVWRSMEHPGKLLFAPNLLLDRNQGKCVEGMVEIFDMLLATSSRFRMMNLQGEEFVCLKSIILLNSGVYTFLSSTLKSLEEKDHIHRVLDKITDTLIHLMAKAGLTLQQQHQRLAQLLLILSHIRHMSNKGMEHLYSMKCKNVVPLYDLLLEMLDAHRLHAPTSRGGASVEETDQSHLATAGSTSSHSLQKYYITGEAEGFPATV

Take `CN1CCC(CN2c3ccccc3Sc3ccccc32)C1` (centres undefined): the Potency was 10.6 µM (active) in experiment [1] and 11.9 µM (active) in [2]. Further, the Potency result (in [3]; in experiment [4]; in [5]; in [6]; in [7]; in the experiment with Aromatase (Homo sapiens)) was “inactive” each time.
Consider `Cc1cccc(C)c1N(CCCc1cccnc1)C(=O)C(C)N` (centres undefined), for which the Potency entry in [1], in experiment [8], in experiment [9], in experiment [3], in experiment [4] and in experiment [5] was “inactive” each time. Moreover, the Potency result in experiment [6] and in experiment [7] was “inactive” each time. The Potency with Aromatase (Homo sapiens) was 5.96 µM (active).
Regarding `CCCCCCCCCCCCCC[n+]1ccc(C)cc1`, the results for the Potency (in experiment [1]; in experiment [2]; with Aromatase (Homo sapiens)) were 7.5 µM (active), 4.73 µM (active) and 8.41 µM (active), respectively. For the same compound, in [4], the Potency result was “inactive”.
Turning to `COc1cc([C@@H]2c3cc4c(cc3C(O[C@@H]3O[C@@H]5COC(c6cccs6)O[C@H]5[C@H](O)[C@H]3O)C3COC(=O)[C@@H]32)OCO4)cc(OC)c1O` (some centres undefined), the Potency in experiment [1] was 2.37 µM (active); in experiment [9] it was 6.74 µM [inconclusive] (active). The Potency entry in experiment [8], in [3] and in [4] was “inactive” in each case.
Regarding `CCCC1([C@H](O)C/C=C/[C@H]2[C@H](O)CC(=O)[C@@H]2CCCCCCC(=O)OC)CCC1`, the figures for the Potency in experiment [1] and in experiment [2] were 29.8 µM (active) and 26.6 µM (active), respectively. Besides, the Potency result in [3], in [5], in experiment [6] and in experiment [7] was “inactive” throughout.
Regarding `COc1ccc(C2NC(=S)N3C(c4ccc(OC)c(OC)c4)NC(=S)N23)cc1OC` (centres undefined), the Potency is 0.188 µM (active) in [1], 0.0841 µM (active) in experiment [2] and 0.168 µM (active) in the experiment with Aromatase (Homo sapiens). Moreover, the Potency result in [3], in experiment [4], in experiment [5] and in experiment [7] was “inactive” in each case.
For `CN=C1C=CC(=C(c2ccc(N(C)C)cc2)c2ccc(N(C)C)cc2)C=C1`, the Potency was 3.35 µM (active) in [1]; 2.37 µM (active) in experiment [2]; 9.52 µM (active) in experiment [3]; 11.9 µM (active) in [7]; 1.33 µM (active) with Aromatase (Homo sapiens).
As to `O=C(Nc1ccc(Br)cc1)c1cc(Br)c(Br)s1`, the Potency in [1] was 18.8 µM (active); in experiment [2], 13.3 µM (active). Also, the Potency result (in [4]; in [7]; with Aromatase (Homo sapiens)) was “inactive” each time.
In the case of `O=C(O[C@H]1CN2CCC1CC2)N1CCc2ccccc2[C@@H]1c1ccccc1`, the Potency in experiment [1] and in [2] was 23.7 µM (active) each time. For the same compound, the Potency result (in experiment [3]; in experiment [7]; with Aromatase (Homo sapiens)) was “inactive” in each case.
Regarding `Cc1cc(/C=C/c2ccc3cc(N(C)C)ccc3[n+]2C)c(C)n1-c1ccccc1`, the Potency in experiment [1] is 6.39 µM (active); in experiment [2], 4.03 µM (active); in experiment [7] it was 11.4 µM (active); in the experiment with Aromatase (Homo sapiens), 7.17 µM (active).
Turning to `CC(CN(C)C)CN1c2ccccc2Sc2ccc(C(F)(F)F)cc21` (centres undefined), the Potency in experiment [1] is 8.41 µM (active); in experiment [2] it was 13.3 µM (active). For the same compound, the Potency entry in [3] and in experiment [7] was “inactive” throughout.
With `C/C=C1\NC(=O)[C@H]2CSSCC/C=C/[C@H](CC(=O)N[C@H](C(C)C)C(=O)N2)OC(=O)C(C(C)C)NC1=O` (some centres undefined), the Potency in experiment [1] is 0.0119 µM (active); in experiment [2], 0.0168 µM (active); in experiment [3], 6.74 µM (active); in experiment [4] it was 15.1 µM [inconclusive] (active); in experiment [6] it was 0.0531 µM (active); in the experiment with Aromatase (Homo sapiens) it was 0.0094 µM (active).
In the case of `CC(C)=CCC/C(C)=C/C=C/C(C)=C/C=C/C(C)=C/C=C/C=C(C)/C=C/C=C(C)/C=C/C=C(\C)CCC=C(C)C`, the Potency entry in [1], in experiment [8], in experiment [9], in experiment [3], in experiment [6] and in experiment [7] was “inactive” in each case. In the experiment with Aromatase (Homo sapiens), the Potency result was “inactive”. Moreover, the Potency in [4] was 7.56 µM [inconclusive] (active); in experiment [5], 6.68 µM (active).
Take `CC[C@]1(O)CC2CN(CCc3c([nH]c4ccccc34)[C@@](C(=O)OC)(c3cc4c(cc3OC)N(C)[C@H]3[C@@](O)(C(N)=O)[C@H](O)[C@]5(CC)C=CCN6CC[C@]43[C@@H]65)C2)C1` (some centres undefined): the Potency in experiment [1] was 0.335 µM (active); in experiment [2], 0.168 µM (active); in experiment [6], 0.15 µM (active). The Potency entry (in experiment [5]; with Aromatase (Homo sapiens)) was “inactive” in each case.
As for `OCCN1CCN(CC/C=C2/c3ccccc3Sc3ccc(Cl)cc32)CC1`, the Potency in experiment [1] is 10.1 µM (active); in [2], 11.4 µM (active). Also, the Potency entry (in experiment [3]; in experiment [7]; in the experiment with Aromatase (Homo sapiens)) was “inactive” each time.
For `CSc1nc2cc(Oc3cccc(Cl)c3Cl)c(Cl)cc2[nH]1`, the Potency in experiment [1] was 13.3 µM (active); in experiment [2], 8.41 µM (active); in experiment [3] it was 23.9 µM (active); with Aromatase (Homo sapiens), 23.7 µM (active).
For `CCCCCCOc1ccc(C(=N)N(CCCC)CCCC)c2ccccc12`, the Potency was 5.31 µM (active) in experiment [1]; 5.31 µM (active) in experiment [2]; 9.52 µM (active) in experiment [3]; 33.5 µM (active) in experiment [7]; 13.3 µM (active) with Aromatase (Homo sapiens).
For the compound `CCN(CC)CCOc1ccc(-c2nc3cc(Cl)ccc3s2)cc1`, the Potency is 8.41 µM (active) in experiment [1] and 6.68 µM (active) in [2]. Besides, the Potency entry (in [3]; in experiment [4]; in experiment [7]; in the experiment with Aromatase (Homo sapiens)) was “inactive” throughout.
As to `C=C1CC[C@H](O)CC1=C/C=C1\CCC[C@]2(C)[C@@H]([C@H](C)CCCC(C)(C)O)CC[C@@H]12`, the Potency is 11.9 µM (active) in experiment [1], 6.68 µM (active) in experiment [2] and 23.9 µM (active) in [3]. For the same compound, the Potency result (in experiment [4]; in experiment [7]; with Aromatase (Homo sapiens)) was “inactive” in each case.
As for `CCNC(=O)[C@@H]1CCCN1C(=O)[C@H](CCCN=C(N)N)NC(=O)[C@H](CC(C)C)NC(=O)[C@@H](Cc1c[nH]c2ccccc12)NC(=O)[C@H](Cc1ccc(O)cc1)NC(=O)[C@H](CO)NC(=O)[C@H](Cc1c[nH]c2ccccc12)NC(=O)[C@H](Cc1cnc[nH]1)NC(=O)[C@@H]1CCC(=O)N1`, the Potency in experiment [1] was 1.5 µM (active); in experiment [2], 1.33 µM (active); in [3] it was 10.7 µM (active); in experiment [7], 10.6 µM (active); with Aromatase (Homo sapiens), 13.3 µM (active).
Turning to `C=C1CC[C@H](O)CC1=C/C=C1\CCC[C@]2(C)[C@@H]([C@H](C)CC[C@@H](O)C(C)(C)O)CC[C@@H]12`, the Potency was 26.6 µM (active) in [1], 16.8 µM (active) in experiment [2] and 21.3 µM [inconclusive] (active) in experiment [9]. Besides, the Potency entry (in experiment [4]; in [7]; with Aromatase (Homo sapiens)) was “inactive” in each case.
